The source made the active and inactive calls.

For test [1], the system named is PRMT1 (protein arginine N-methyltransferase 1). The test is described as follows: small molecules binding arginine methyltransferase PRMT1 – biochemical, small-molecule microarray, 635 nm fluorescence, primary screen (AID 1088).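 Note: binding of Prmt1 protein to compounds spotted on small-molecule microarray slides.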 To be noted: higher = more signal.
A short description of test [2]: growth effects on S. cerevisiae YJM789 – YJM789 clinical isolate, OD600, 24 h, basal, primary screen (AID 1089).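 Note: growth of clinical yeast isolate S. cerevisiae YJM 789 seeded 1000 cells per well; test concentration not given here.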 To be noted: higher = more signal, called active from +8 up or from −8 down.
Test [3] in a line: S. pombe growth modifiers, basal conditions – strain 972, OD600, 24 h, no modulator, primary screen (AID 1090).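 Note: basal condition with compound alone and no growth modifier present; test concentration not given here.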 The following applies: S. pombe 972 growth, higher = more signal, called active from +8 up or from −8 down.
Test [4] is described as follows: budding yeast growth modifiers under rapamycin – strain BY4716, OD600, 96 h, primary screen (AID 1091). Note: test concentration not given here. To be noted: S. cerevisiae BY4716 + rapamycin, higher = more signal, called active from +8 up or from −8 down.
The target of test [5] is Torsin-1A-interacting protein 2 (Homo sapiens) (UniProt Q8NFQ8). The test is described as follows: small molecules binding lysate-expressed LULL1 – cell lysate, human LULL1 lysate, 635/667 nm fluorescence, primary screen (AID 1092).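 Note: probe is lysate of COS7 cells overexpressing human LULL1; score merges per-feature 667 nm fluorescence with signal-to-noise.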 The following applies: small-molecule microarray, hLULL1 lysate binding, 635 nm fluorescence; higher = more signal.
Torsin-1A-interacting protein 2 (Homo sapiens), sequence (Q8NFQ8 whole entry, looked up): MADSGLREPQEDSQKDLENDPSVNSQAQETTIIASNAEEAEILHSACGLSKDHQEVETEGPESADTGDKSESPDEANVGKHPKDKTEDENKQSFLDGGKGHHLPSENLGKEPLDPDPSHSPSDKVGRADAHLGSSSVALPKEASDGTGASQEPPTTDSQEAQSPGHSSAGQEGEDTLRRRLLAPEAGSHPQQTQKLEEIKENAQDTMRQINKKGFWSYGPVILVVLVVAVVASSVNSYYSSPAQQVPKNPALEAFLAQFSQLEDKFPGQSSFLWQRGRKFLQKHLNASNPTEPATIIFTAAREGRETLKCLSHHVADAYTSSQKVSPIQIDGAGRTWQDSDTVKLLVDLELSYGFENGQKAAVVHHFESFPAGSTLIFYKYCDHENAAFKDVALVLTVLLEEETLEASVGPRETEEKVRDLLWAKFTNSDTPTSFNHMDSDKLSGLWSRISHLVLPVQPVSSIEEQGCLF
Test [6] can be described thus: optical density change of DRC41 E. coli – strain DRC41, OD650, 24 h, E. coli filamentation project, primary screen (AID 1093).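 Note: MC1000 strain lacking acrAB efflux and sulA so SOS filamentation is blocked; test concentration not given here.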 The following applies: E. coli DRC41 growth, higher = more signal, called active from +8 up or from −8 down.
Test [7] is described as follows: probe aLefty2 binding to arrayed compounds – biochemical, biotinylated probe, 635/667 nm fluorescence, primary screen (AID 1094).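 Note: score merges spot fluorescence near 667 nm with spot signal-to-noise ratio.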 To be noted: small-molecule microarray, higher = more signal.
The test system of test [8] is Noggin (protein binding on small-molecule microarray). The test is described as follows: small molecules binding Noggin protein – biochemical, 635/667 nm fluorescence, primary screen (AID 1095).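 Note: score merges 667 nm feature fluorescence with signal to noise over triplicate slides.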 To be noted: 635 nm fluorescence, higher = more signal.
Test [9] has as its target Neurogenic locus notch homolog protein 3 (Homo sapiens) (UniProt Q9UM47). The test is described as follows: small molecules binding NOTCH3 protein – biochemical, 635/667 nm fluorescence, primary screen (AID 1096). To be noted: small-molecule microarray, 635 nm fluorescence, higher = more signal.
Test [10] can be described thus: probe aEGFR binding to arrayed compounds – biochemical, biotinylated probe, 635/667 nm fluorescence, primary screen (AID 1097).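 Note: probe is a biotinylated anti-EGFR antibody binding compounds printed on slides; score combines fluorescence near 667 nm and signal to noise of each spot.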 The following applies: small-molecule microarray, higher = more signal.
For test [11], the system named is Plasmodium falciparum Sir2 (PF13_0152, Sir2A). The test is described as follows: Plasmodium falciparum Sir2A binding compounds – biochemical, small-molecule microarray, 635 nm fluorescence, primary screen (AID 1098).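 Note: score merges spot fluorescence intensity with its signal-to-noise ratio.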 To be noted: fluorescence 635 nm, higher = more signal.
The nature of test [12]: probe aDKK1 binding to arrayed compounds – biochemical, biotinylated probe, 635/667 nm fluorescence, primary screen (AID 1099).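 Note: score merges 667nm spot fluorescence with signal to noise across triplicate slides; reference of the scale not given here.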 To be noted: small-molecule microarray, higher = more signal.
Test [13] is described as follows: probe aCHRDL2 binding to arrayed compounds – biochemical, biotinylated probe, 635/667 nm fluorescence, primary screen (AID 1100). The following applies: small-molecule microarray, higher = more signal.
Test [14] is described as follows: change in splice reporter luminescence, either direction, cell-based, HEK293, spliceosome inhibition project, primary screen (AID 1101).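 Note: HEK293 cells carrying a splicing-competent luciferase reporter gene; test concentration not given here.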 The following applies: HEK293 splicing luciferase reporter, 24 h, higher = more signal, called active from +8 up or from −8 down. Background: Reporter assays use an easily measured gene product as a stand-in for the process of interest.

Test [15] deals with Fibroblast growth factor 10 (Homo sapiens) (UniProt O15520). The test is described as follows: compounds binding fibroblast growth factor 10 – biochemical, small-molecule microarray, 635 nm fluorescence, primary screen (AID 1102). The following applies: FGF10 binding, fluorescence 635 nm, higher = more signal.
Fibroblast growth factor 10 (Homo sapiens), sequence (O15520 whole entry, looked up): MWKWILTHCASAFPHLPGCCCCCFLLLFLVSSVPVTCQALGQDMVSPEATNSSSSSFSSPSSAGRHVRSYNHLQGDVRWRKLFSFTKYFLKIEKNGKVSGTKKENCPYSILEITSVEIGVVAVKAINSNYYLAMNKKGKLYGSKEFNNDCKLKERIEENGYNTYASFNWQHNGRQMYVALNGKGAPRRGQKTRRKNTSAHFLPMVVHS
Test [16] has as its system glycogen synthase kinase-3 (GSK3A per assay name; protocol says GSK3B). The test is described as follows: compounds binding glycogen synthase kinase-3 – biochemical, small-molecule microarray, 635 nm fluorescence, GSK3A, primary screen (AID 1103). Note: the record names both GSK3A and GSK3B. The following applies: fluorescence 635 nm, higher = more signal.
The target in test [17] is Epidermal growth factor receptor (Homo sapiens) (UniProt P00533). The test is described as follows: compounds binding epidermal growth factor receptor – biochemical, small-molecule microarray, 635 nm fluorescence, primary screen (AID 1104).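 Note: score merges 667 nm emission intensity with spot signal to noise over triplicate slides.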 To be noted: EGFR binding, higher = more signal.
Epidermal growth factor receptor (Homo sapiens), sequence (P00533 whole entry, looked up): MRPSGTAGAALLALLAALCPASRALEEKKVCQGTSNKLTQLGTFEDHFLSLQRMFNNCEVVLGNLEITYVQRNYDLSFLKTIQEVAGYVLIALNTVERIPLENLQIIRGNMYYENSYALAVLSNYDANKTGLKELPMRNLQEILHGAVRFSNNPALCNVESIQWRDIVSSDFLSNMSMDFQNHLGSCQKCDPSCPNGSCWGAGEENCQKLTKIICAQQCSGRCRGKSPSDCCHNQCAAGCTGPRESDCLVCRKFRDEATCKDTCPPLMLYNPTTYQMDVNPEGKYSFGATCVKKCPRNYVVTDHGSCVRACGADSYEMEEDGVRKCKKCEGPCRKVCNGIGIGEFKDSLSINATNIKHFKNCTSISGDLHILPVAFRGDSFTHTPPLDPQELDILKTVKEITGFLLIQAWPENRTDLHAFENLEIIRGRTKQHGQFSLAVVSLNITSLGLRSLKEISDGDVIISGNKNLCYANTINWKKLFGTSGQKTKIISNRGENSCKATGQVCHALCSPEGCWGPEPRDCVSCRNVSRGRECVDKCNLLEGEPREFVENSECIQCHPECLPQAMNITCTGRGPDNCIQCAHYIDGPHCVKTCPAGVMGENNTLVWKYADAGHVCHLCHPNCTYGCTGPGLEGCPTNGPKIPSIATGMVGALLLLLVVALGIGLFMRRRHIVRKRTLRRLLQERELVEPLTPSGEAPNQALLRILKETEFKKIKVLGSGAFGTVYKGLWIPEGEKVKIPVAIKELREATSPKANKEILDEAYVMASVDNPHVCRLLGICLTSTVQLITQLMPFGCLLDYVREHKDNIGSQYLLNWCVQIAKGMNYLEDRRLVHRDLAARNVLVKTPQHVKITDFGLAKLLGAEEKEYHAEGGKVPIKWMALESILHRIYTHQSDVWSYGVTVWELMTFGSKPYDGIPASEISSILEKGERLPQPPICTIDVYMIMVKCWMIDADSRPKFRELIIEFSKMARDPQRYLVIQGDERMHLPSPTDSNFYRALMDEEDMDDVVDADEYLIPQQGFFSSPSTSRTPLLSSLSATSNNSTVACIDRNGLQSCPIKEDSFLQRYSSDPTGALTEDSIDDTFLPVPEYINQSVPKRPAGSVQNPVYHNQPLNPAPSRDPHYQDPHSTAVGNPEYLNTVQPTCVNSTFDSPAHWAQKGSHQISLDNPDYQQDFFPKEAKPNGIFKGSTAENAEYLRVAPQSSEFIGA
The target of test [18] is Follistatin-related protein 3 (Homo sapiens) (UniProt O95633). The test is described as follows: compounds binding follistatin-related protein 3 – biochemical, small-molecule microarray, 635 nm fluorescence, primary screen (AID 1105).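 Note: score merges emission near 667 nm and signal to noise per printed spot across three slides.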 To be noted: FSTL3 binding, higher = more signal.
Follistatin-related protein 3 (Homo sapiens), sequence (O95633 whole entry, looked up): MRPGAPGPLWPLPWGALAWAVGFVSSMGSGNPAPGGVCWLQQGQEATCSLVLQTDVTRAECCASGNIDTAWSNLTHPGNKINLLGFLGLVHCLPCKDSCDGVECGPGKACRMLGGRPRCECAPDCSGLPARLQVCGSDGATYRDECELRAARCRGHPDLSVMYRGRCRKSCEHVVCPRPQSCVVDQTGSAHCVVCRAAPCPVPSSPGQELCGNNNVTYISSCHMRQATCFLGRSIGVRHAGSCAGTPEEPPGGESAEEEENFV
The target in test [19] is Dickkopf-related protein 1 (Homo sapiens) (UniProt O94907). The test is described as follows: small molecules binding DKK1 protein – biochemical, small-molecule microarray, 635 nm fluorescence scan, primary screen (AID 1106).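 Note: score merges emission near 667 nm with signal to noise over three replicate slides.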 To be noted: higher = more signal.
Dickkopf-related protein 1 (Homo sapiens), sequence (O94907 whole entry, looked up): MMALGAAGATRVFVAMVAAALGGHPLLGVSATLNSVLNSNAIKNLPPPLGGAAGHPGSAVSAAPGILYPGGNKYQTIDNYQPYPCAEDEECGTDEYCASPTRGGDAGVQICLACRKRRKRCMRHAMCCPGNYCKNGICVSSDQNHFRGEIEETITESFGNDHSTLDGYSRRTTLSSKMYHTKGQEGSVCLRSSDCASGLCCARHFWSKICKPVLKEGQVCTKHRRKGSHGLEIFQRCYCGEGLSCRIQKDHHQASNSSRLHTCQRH
The subject of test [20] is Inhibin beta A chain (activin A). The test is described as follows: small molecules binding activin A – biochemical, small-molecule microarray, 635 nm fluorescence scan, primary screen (AID 1107).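 Note: mouse activin A protein probed at 4.33 µg/mL on printed slides; score merges bound-protein fluorescence near 667 nm with spot signal-to-noise.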 The following applies: INHBA, higher = more signal.

Neurogenic locus notch homolog protein 3 (Homo sapiens), sequence (Q9UM47 whole entry, looked up): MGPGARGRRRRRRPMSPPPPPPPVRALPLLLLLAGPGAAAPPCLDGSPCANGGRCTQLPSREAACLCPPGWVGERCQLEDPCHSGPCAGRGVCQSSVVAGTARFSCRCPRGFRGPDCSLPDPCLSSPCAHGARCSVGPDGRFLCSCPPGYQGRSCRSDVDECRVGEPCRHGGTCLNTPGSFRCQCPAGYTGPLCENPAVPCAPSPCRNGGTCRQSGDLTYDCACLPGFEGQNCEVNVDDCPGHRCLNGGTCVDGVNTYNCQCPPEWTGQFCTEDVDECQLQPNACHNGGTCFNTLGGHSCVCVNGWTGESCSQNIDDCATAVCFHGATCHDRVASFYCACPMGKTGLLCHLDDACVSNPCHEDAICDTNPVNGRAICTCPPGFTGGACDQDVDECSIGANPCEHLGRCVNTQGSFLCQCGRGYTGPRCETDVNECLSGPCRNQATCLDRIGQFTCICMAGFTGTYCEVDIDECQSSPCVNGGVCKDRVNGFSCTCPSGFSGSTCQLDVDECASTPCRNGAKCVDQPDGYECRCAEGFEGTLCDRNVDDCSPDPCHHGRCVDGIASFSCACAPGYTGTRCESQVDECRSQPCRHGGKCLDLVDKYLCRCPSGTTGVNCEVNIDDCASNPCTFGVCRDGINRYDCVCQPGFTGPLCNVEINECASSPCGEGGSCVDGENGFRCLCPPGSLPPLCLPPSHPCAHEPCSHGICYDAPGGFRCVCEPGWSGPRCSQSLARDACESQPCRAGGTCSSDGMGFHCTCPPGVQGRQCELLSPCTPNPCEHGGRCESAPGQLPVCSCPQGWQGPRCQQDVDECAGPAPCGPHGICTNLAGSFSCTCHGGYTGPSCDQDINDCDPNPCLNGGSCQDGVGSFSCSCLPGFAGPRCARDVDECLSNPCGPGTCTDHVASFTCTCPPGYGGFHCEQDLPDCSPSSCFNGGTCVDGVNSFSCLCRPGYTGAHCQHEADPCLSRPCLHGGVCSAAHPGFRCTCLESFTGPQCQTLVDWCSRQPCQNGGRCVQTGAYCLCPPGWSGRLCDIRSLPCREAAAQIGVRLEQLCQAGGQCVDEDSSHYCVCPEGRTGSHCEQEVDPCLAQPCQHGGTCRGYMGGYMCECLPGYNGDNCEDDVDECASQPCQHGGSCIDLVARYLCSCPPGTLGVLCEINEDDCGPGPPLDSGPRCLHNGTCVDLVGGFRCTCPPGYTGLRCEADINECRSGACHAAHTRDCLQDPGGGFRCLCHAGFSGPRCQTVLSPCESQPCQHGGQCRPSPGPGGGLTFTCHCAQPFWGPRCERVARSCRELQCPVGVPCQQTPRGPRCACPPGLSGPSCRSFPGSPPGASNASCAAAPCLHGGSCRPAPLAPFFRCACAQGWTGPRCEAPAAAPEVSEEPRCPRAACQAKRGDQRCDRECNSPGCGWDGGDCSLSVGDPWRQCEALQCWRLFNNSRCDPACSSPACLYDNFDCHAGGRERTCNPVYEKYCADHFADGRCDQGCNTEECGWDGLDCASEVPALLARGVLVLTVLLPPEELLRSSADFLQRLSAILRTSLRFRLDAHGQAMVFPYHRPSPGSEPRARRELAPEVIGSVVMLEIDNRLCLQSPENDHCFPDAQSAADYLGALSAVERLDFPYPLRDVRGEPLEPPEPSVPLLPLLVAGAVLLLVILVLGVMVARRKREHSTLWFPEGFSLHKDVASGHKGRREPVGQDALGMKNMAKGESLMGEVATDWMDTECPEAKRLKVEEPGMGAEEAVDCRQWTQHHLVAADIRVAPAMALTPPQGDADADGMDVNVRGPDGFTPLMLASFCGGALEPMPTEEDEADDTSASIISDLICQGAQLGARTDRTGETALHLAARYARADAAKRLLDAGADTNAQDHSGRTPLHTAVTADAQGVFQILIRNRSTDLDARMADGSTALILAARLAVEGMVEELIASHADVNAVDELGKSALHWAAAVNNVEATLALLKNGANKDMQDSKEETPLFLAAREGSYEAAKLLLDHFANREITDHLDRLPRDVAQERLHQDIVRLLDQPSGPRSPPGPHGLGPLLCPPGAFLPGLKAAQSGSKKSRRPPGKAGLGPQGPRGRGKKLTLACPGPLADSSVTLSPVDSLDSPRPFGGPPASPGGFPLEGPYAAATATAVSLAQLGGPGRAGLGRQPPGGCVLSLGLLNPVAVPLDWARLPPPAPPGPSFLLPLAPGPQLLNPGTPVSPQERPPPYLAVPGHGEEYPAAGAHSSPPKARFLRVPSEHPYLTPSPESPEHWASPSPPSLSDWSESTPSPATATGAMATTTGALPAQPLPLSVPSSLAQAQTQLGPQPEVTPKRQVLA

On to `C#CCCCON=C1C[C@@H](O)[C@@H](O)[C@@H]2[C@@H]3C(=O)N(C[C@@H]4CCCO4)C(=O)[C@@H]3CC[C@@H]12`, for which the composite z-score in test [1] is 0.345; in test [5] it was 0.379; in [7], -0.119; in test [8] it was 0.595; in [9], 0.752; in test [10], -0.0436. Also, the composite z-score is 0.44 in test [11]; -0.244 in test [12]; -0.362 in test [13]; 0.732 in test [15]; 0.223 in [16]; 0.469 in test [17]. Also, the composite z-score in test [18] was determined as 0.67; in test [19], 0.449; in [20], 0.397. The z-score in test [2] is -0.281 (inactive); in test [3], 0.504 (inactive); in test [4] it was -0.747 (inactive); in test [6], 0.133 (inactive); in [14] it was -0.28 (inactive).

Regarding `O=C1C[C@H](c2ccccc2)[C@H](c2ccc(Br)cc2)O1`, the composite z-score in test [1] was -0.146; in test [5] it was -0.247; in test [7], -0.224; in [8], 0.401; in test [9] it was -0.489; in test [10], -0.17. Besides, the composite z-score in test [11] is -0.159; in test [12], 0.0628; in test [13], -0.939; in test [15], 0.193; in test [16] it was -0.826; in test [17], 0.127. Besides, the composite z-score in test [18] is -0.093; in test [19], 0.278; in test [20], 0.266. Moreover, the z-score in test [2] was -3.83 (inactive); in [3], -11.8 (active); in test [4] it was -1.84 (inactive); in test [6], 0.421 (inactive); in test [14], -0.823 (inactive).

In the case of `CCOC(=O)[C@H](CC(C)C)NC(=O)CCC1CC(OC(=O)NCc2ccc3c(c2)OCO3)CC2(CCCC(COC(=O)NCCOC)O2)O1` (stereo not given in full), the composite z-score in [1] was 0.634; in test [5], 1.71; in [7] it was -0.205; in test [8], 0.474; in test [9], 0.793; in [10], 0.0953. In addition, the composite z-score is 0.622 in test [11]; -0.27 in test [12]; -0.261 in [13]; 0.495 in test [15]; 0.627 in [16]; 0.184 in [17]. Further, the composite z-score in test [18] came out at 0.864; in test [19], 0.336; in [20], 0.637. Moreover, the z-score in test [2] is 0.0162 (inactive); in test [3] it was 0.48 (inactive); in test [4], -0.958 (inactive); in [6], -0.172 (inactive); in test [14] it was -0.191 (inactive).

As for `CC(CCN1CCc2nc(-c3ccccc3)c(-c3ccccc3)cc2C1)=NO[C@@H](C)c1cc(-c2c(C)cc(C)cc2C)no1`, the composite z-score in [1] is 0.535; in test [5], 0.838; in test [7] it was -0.186; in [8], -0.0011; in [9] it was -1.29; in [10], -0.17. In addition, the composite z-score is 0.655 in [11]; -0.0029 in test [12]; 0.77 in test [13]; -0.567 in test [15]; -0.725 in test [16]; -0.345 in test [17]. The composite z-score in test [18] was -0.601; in test [19], -0.524; in test [20], 0.5. Moreover, the z-score in [2] was -0.295 (inactive); in test [3] it was -0.974 (inactive); in test [4] it was -3.2 (inactive); in test [6] it was -0.394 (inactive); in [14], -1.56 (inactive).

As to `C[C@H]1C=CCC(=O)OC[C@H](C)C(=O)N2CCC[C@H]2C(=O)OC1`, the composite z-score was 1.54 in test [1]; -1.44 in test [5]; -0.228 in test [7]; 2.09 in [8]; 0.373 in [9]; 0.177 in test [10]. The composite z-score in test [11] is 1.01; in test [12], -0.235; in [13], -1.53; in [15], 1.47; in [16] it was 1.29; in test [17], 1.73. For the same compound, the composite z-score in [18] was 1.48; in [19] it was 2.11; in [20] it was -0.626. The z-score in test [2] was 0.94 (inactive); in [3], 0.499 (inactive); in test [4], -0.0933 (inactive); in test [6], 0.0085 (inactive); in test [14], -0.0436 (inactive).

These data come from PubChem BioAssay.
